Data from PubChem BioAssay (NCATS).
Unmarked numbers belong to inactive results. Results filed as inconclusive are left out. Activity calls are given as the source filed them. Calls come from the whole dose curve; as a rule, active = well fitted inhibition curve with a large enough effect; inconclusive = small, poorly fitted or top-dose-only effect; inactive = no such curve, though single readings can be large or run the other way.

Molecular target: Single-stranded DNA cytosine deaminase (Homo sapiens) (UniProt Q9GZX7)
Test: Validation qHTS assay for inhibitors of Activation Induced Cytidine Deaminase (AID): AID signal (AID 1347429); note: % is set by controls: 0 for no effect and ±100 for the full control effect
Details: Recombinant AID, FRET ssDNA deamination with UDG, fluorescence; series mostly up to 115 µM; activity change, negative = inhibition: at the top concentration
In short: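 Steps: dispense AID with UDG; pin-transfer compound up to 114 uM final; add DJC20/DJC23 substrate and hold 4 hr at room temperature; add NaOH, hold 30 min; read FRET signal (540/590 nm).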

Chain of Single-stranded DNA cytosine deaminase (Homo sapiens) (Q9GZX7 whole entry, looked up): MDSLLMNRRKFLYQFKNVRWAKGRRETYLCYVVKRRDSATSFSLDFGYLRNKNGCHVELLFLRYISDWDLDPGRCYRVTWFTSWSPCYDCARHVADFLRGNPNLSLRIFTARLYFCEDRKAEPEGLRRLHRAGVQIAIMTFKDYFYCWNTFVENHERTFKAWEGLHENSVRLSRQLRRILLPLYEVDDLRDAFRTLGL

First: Oc1ccccc1O
Second: C[C@@H](NC(=O)/C(C#N)=C/c1ccc(O)c(O)c1)c1ccccc1
The “activity change, negative = inhibition” value of the first is higher: 23.2% for the first, 9.54% for the second.

Going from `CSc1ccccc1N1CCN(CCCCCC(=O)NC2CCCc3ccccc32)CC1` (stereo not drawn) to `Ic1ccc(N2CCN(Cc3c[nH]c4ncccc34)CC2)cc1`, the “activity change, negative = inhibition” value rises from -1.97% to 9.49%.

First: O=C1/C(=C/c2ccsc2)CC/C1=C\c1cccs1
Second: Cc1nc2sccn2c(=O)c1CCN1CCC(=C(c2ccccc2)c2ccc(F)cc2)CC1
The “activity change, negative = inhibition” value of the first is higher: 19.1% for the first, 4.24% for the second.

Going from `CCCCCCCCCCCCCCCCCC(=O)OC(CC(=O)O)C[N+](C)(C)C` (stereo not drawn) to `CCCCCCCCCCCCCCCC(=O)NCC(COP(=O)([O-])OCC[N+](C)(C)C)OCC` (stereo not drawn), the “activity change, negative = inhibition” value rises from -1.84% to -0.608%.

Compared with `Nc1ncnc2c1c(I)cn2[C@@H]1C[C@H](N)[C@@H](O)[C@H]1O`, `CNC(=O)[C@H]1O[C@@H](n2cnc3c(NCc4cccc(I)c4)ncnc32)[C@H](O)[C@@H]1O` is lower in “activity change, negative = inhibition” value: 111% for the first, 9.02% for the second.

Going from `Cn1cc(C2=C(c3ccc(Cl)cc3Cl)C(=O)NC2=O)c2ccccc21` to `O=C(Nc1ccccc1)c1cc([N+](=O)[O-])ccc1Cl`, the “activity change, negative = inhibition” value falls from 430% to -4.5%.

Going from `CCCCCCCCCCCCCCCCCCNC(=O)OCC(COP(=O)([O-])OCC[n+]1ccsc1)OC` (stereo not drawn) to `NCCCCCCCCCCN`, the “activity change, negative = inhibition” value falls from 22.1% to 20.4%.

Going from `O=C(c1cc(O)c(O)c([N+](=O)[O-])c1)c1ccccc1F` to `N#C/C(=C\c1ccc(O)c(O)c1)C(=O)c1ccc(O)c(O)c1`, the “activity change, negative = inhibition” value falls from -7.15% to -9.72%.

First: NCCCS(=O)(=O)O
Second: NCCNC(=O)c1ncsc1-c1cccc(F)c1
The “activity change, negative = inhibition” value of the first is lower: 12.2% for the first, 14.1% for the second.

Going from `Nc1nc(Nc2ccccc2)nc2c1ncn2[C@@H]1O[C@H](CO)[C@@H](O)[C@H]1O` to `Cc1ccccc1CNc1ncnc2c1ncn2C1OC(CO)C(O)C1O` (stereo not drawn), the “activity change, negative = inhibition” value falls from 26.8% to 13%.

First: CN1CCc2cc(O)c(O)cc2C(c2ccccc2)C1 (stereo not drawn)
Second: COc1cc2nc(N3CCN(C(=O)OCc4ccccc4)C(C(=O)NC(C)(C)C)C3)nc(N)c2cc1OC (stereo not drawn)
The “activity change, negative = inhibition” value of the first is higher: 29.5% for the first, 4.45% for the second.

First: NC[C@@H]1O[C@H](C23CC4CC(CC(C4)C2)C3)Cc2c1ccc(O)c2O
Second: N=c1ccn2c(n1)O[C@H]1[C@H](O)[C@@H](CO)O[C@H]12
The “activity change, negative = inhibition” value of the first is higher: 30% for the first, 7.11% for the second.

Compared with `Nc1ncnc2c1ncn2[C@@H]1O[C@H](COP(=O)(O)CP(=O)(O)OP(=O)(O)O)[C@@H](O)[C@H]1O`, `NC(=S)c1ccc[n+]([C@@H]2O[C@@H](COP(=O)([O-])OP(=O)(O)OC[C@H]3O[C@@H](n4cnc5c(N)ncnc54)[C@H](OP(=O)(O)O)[C@@H]3O)C(O)C2O)c1` (stereo partly drawn) is higher in “activity change, negative = inhibition” value: 21.2% for the first, 55.9% for the second.

Compared with `OCC1O[C@H](O)C(Cl)C(O)C1O` (stereo partly drawn), `CCCCC#Cc1nc(NC)c2ncn([C@@H]3O[C@H](CO)[C@@H](O)[C@H]3O)c2n1` is higher in “activity change, negative = inhibition” value: 12.9% for the first, 20.5% for the second.

Compared with `CCCn1c(=O)c2[nH]c(-c3ccc(OCC(=O)NCCN)cc3)nc2n(CCC)c1=O`, `CC(C)ON([C@@H](C(=O)NO)C(C)C)S(=O)(=O)c1ccc(-c2ccccc2)cc1` is lower in “activity change, negative = inhibition” value: 39.1% for the first, 10.7% for the second.

First: CN=c1nc(-c2ccccc2)n(-c2ccccc2)s1
Second: CN(C)CCC(c1ccc(Cl)cc1)c1ccccn1 (stereo not drawn)
The “activity change, negative = inhibition” value of the first is higher: 17.7% for the first, 12.9% for the second.

First: CC(C)CC(NP(=O)(O)O[C@@H]1O[C@@H](C)[C@H](O)[C@@H](O)[C@H]1O)C(=O)NC(Cc1c[nH]c2ccccc12)C(=O)O (stereo partly drawn)
Second: Clc1ccc(N2CCN(Cc3c[nH]c4ncccc34)CC2)cc1
The “activity change, negative = inhibition” value of the first is higher: 11% for the first, 6.86% for the second.

Compared with `NCC1OC(O[C@H]2[C@H](O)[C@@H](OC3C(O)C(N)CC(N)C3OC3OC(CO)C(O)C(O)C3N)O[C@@H]2CO)C(N)C(O)C1O` (stereo partly drawn), `S=C(S)OC1CC2CC1C1CCCC21` (stereo not drawn) is lower in “activity change, negative = inhibition” value: 121% for the first, 4.73% for the second.

System: not listed separately
Test: Primary qHTS for inhibitors of La Crosse Virus (LACV) - induced cell death in SH-SY5Y cells (AID 1508616); note: potency is the fitted concentration of half-maximal effect;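 for activity change: top concentration of the series differs between compounds; 0% = infected DMSO wells and 100% = uninfected DMSO wells; higher means more rescue of cells from virus-induced death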
Details: SH-SY5Y LACV cytopathicity rescue, ATP luminescence, 6 d; series mostly up to 9.63 µM; activity change: at the top concentration
In short: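 SH-SY5Y, 6000 cells/well; cpd via pin tool in DMSO; LACV 0.01 MOI; 6 d 37C 5% CO2; ATPLite, 5 min RT; luminescence normalized to ±virus DMSO controls.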

For `Oc1ccccc1O`, the Potency was 2 µM (active).

First: CSc1ccccc1N1CCN(CCCCCC(=O)NC2CCCc3ccccc32)CC1 (stereo not drawn)
Second: Ic1ccc(N2CCN(Cc3c[nH]c4ncccc34)CC2)cc1
The “activity change” value of the first is lower: -8.58% for the first, -6.39% for the second.

Compared with `O=C1/C(=C/c2ccsc2)CC/C1=C\c1cccs1`, `Cc1nc2sccn2c(=O)c1CCN1CCC(=C(c2ccccc2)c2ccc(F)cc2)CC1` is lower in “activity change” value: 10.7% for the first, 2.44% for the second.

Compared with `CCCCCCCCCCCCCCCCCC(=O)OC(CC(=O)O)C[N+](C)(C)C` (stereo not drawn), `CCCCCCCCCCCCCCCC(=O)NCC(COP(=O)([O-])OCC[N+](C)(C)C)OCC` (stereo not drawn) is lower in “activity change” value: 23.1% for the first, 18.3% for the second.

Compared with `Nc1ncnc2c1c(I)cn2[C@@H]1C[C@H](N)[C@@H](O)[C@H]1O`, `Nc1ncnc2c1ncn2[C@@H]1O[C@H](COP(=O)(O)CP(=O)(O)OP(=O)(O)O)[C@@H](O)[C@H]1O` is higher in “activity change” value: -17.8% for the first, -12.8% for the second.

Going from `Cn1cc(C2=C(c3ccc(Cl)cc3Cl)C(=O)NC2=O)c2ccccc21` to `CN(C)CCC(c1ccc(Cl)cc1)c1ccccn1` (stereo not drawn), the “activity change” value falls from 21.6% to -21.5%.

Compared with `CCCCCCCCCCCCCCCCCCNC(=O)OCC(COP(=O)([O-])OCC[n+]1ccsc1)OC` (stereo not drawn), `NCCCCCCCCCCN` is lower in “activity change” value: 37.9% for the first, -7.74% for the second.

Going from `CC(COc1ccc(/C=C/c2ccccc2)cc1)[N+](C)(C)C` (stereo not drawn) to `CN=c1nc(-c2ccccc2)n(-c2ccccc2)s1`, the “activity change” value rises from 28.3% to 29.4%.

Compared with `O=C(c1cc(O)c(O)c([N+](=O)[O-])c1)c1ccccc1F`, `N#C/C(=C\c1ccc(O)c(O)c1)C(=O)c1ccc(O)c(O)c1` is lower in “activity change” value: 34.9% for the first, 31% for the second.

Going from `NCCCS(=O)(=O)O` to `NCCNC(=O)c1ncsc1-c1cccc(F)c1`, the “activity change” value rises from 8.82% to 15.7%.

Compared with `Nc1nc(Nc2ccccc2)nc2c1ncn2[C@@H]1O[C@H](CO)[C@@H](O)[C@H]1O`, `Cc1ccccc1CNc1ncnc2c1ncn2C1OC(CO)C(O)C1O` (stereo not drawn) is lower in “activity change” value: 3.54% for the first, -21.3% for the second.

First: CN1CCc2cc(O)c(O)cc2C(c2ccccc2)C1 (stereo not drawn)
Second: C[C@@H](NC(=O)/C(C#N)=C/c1ccc(O)c(O)c1)c1ccccc1
The “activity change” value of the first is higher: 26% for the first, 1.55% for the second.

Compared with `NC[C@@H]1O[C@H](C23CC4CC(CC(C4)C2)C3)Cc2c1ccc(O)c2O`, `S=C(S)OC1CC2CC1C1CCCC21` (stereo not drawn) is higher in “activity change” value: -28.3% for the first, 1.86% for the second.

First: OCC1O[C@H](O)C(Cl)C(O)C1O (stereo partly drawn)
Second: NCC1OC(O[C@H]2[C@H](O)[C@@H](OC3C(O)C(N)CC(N)C3OC3OC(CO)C(O)C(O)C3N)O[C@@H]2CO)C(N)C(O)C1O (stereo partly drawn)
The “activity change” value of the first is lower: -17.9% for the first, 46.8% for the second.

Going from `CCCn1c(=O)c2[nH]c(-c3ccc(OCC(=O)NCCN)cc3)nc2n(CCC)c1=O` to `COc1cc2nc(N3CCN(C(=O)OCc4ccccc4)C(C(=O)NC(C)(C)C)C3)nc(N)c2cc1OC` (stereo not drawn), the “activity change” value rises from 8.77% to 35.9%.

First: NC(=S)c1ccc[n+]([C@@H]2O[C@@H](COP(=O)([O-])OP(=O)(O)OC[C@H]3O[C@@H](n4cnc5c(N)ncnc54)[C@H](OP(=O)(O)O)[C@@H]3O)C(O)C2O)c1 (stereo partly drawn)
Second: CC(C)CC(NP(=O)(O)O[C@@H]1O[C@@H](C)[C@H](O)[C@@H](O)[C@H]1O)C(=O)NC(Cc1c[nH]c2ccccc12)C(=O)O (stereo partly drawn)
The “activity change” value of the first is higher: 30.4% for the first, 6.56% for the second.

For `Clc1ccc(N2CCN(Cc3c[nH]c4ncccc34)CC2)cc1`, the “activity change” value was -16.6%.
